Giardia FBPA inh: inhibitors of Giardia lamblia fructose-1,6-bisphosphate aldolase | purified Giardia FBPA | Potency, µM (titrated, usually from 59.6 µM), usual class: inhibitors | hit rate 0.71% among 290,000 | AID 2451; further: nearly all actives have a fitted effect of over 55% in size
Target sequence (A8B2U2 whole entry, looked up): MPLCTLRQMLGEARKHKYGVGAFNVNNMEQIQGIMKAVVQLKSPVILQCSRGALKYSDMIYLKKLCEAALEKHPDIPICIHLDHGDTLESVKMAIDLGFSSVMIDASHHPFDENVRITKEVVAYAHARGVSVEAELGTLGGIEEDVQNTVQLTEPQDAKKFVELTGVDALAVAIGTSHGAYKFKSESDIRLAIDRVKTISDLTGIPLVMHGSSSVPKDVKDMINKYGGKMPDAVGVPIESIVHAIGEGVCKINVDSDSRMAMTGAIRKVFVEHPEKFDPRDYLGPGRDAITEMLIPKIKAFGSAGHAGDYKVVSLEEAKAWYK
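40 nM FBPA preincubated 10 min at RT with compound (up to 57.5 uM final), then substrate plus GAPDH/TPI/NAD/arsenate coupling and diaphorase/resazurin added. Fluorescence read after 20 min at RT, 525/598 nm.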
RE007 growth inh: less growth of the S. pombe RE007 Vpr strain; S. pombe RE007 Vpr strain, BacTiter-Glo ATP luminescence, 24 h; Potency, µM (series often up to 92.2 µM), actives largely listed as inhibitors; hit rate 0.21% among 360,000; AID 651644; active means well fitted falling curve with a large enough effect; inconclusive means small, poorly fitted or top-dose-only effect; inactive means no such curve, though single readings can be large or run the other way; further: nearly all actives have a fitted effect of over 50% in size
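Fission yeast RE007 carrying one integrated HIV-1 vpr copy, seeded at OD 0.01 in PMG+AL medium with 23 nL pinned compound. Grown 24 h at 30 degrees; viability read by BacTiter-Glo luminescence after 5 min.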
AmpC detergent: inhibitors of E. coli AmpC beta-lactamase with detergent | P00811 | AmpC hydrolysis of nitrocefin, absorbance 480 nm, 0.01% Triton | Potency, µM (titrated, usually from 114 µM), usual class: inhibitors | hit rate 0.041% among 370,000; further: nearly all actives have a fitted effect of over 25% in size
Target sequence (P00811 whole entry, looked up): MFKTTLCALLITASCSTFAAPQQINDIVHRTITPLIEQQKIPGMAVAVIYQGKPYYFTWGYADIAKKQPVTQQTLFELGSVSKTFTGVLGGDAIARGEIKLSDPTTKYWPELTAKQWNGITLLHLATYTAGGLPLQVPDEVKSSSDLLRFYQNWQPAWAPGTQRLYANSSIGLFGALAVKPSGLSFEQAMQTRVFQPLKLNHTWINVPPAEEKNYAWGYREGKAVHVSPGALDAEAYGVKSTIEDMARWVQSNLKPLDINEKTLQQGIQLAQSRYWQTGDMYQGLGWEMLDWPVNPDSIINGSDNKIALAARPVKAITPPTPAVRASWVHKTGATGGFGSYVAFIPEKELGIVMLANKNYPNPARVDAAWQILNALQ
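20 mM phosphate pH 7.0 + 0.01% (detergent screen) or 0.0001% Triton X-100; 5.3 nM AmpC reagent; cpd preinc 15 min RT; nitrocefin (800 uM stock) to start; A480 q20 s × 4 min; Activity was normalised to no-enzyme and no-compound control wells.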
Sm TGR inh: inhibitors of Schistosoma mansoni thioredoxin glutathione reductase | Q962Y6 | purified TGR, DTNB reduction, TNB absorbance 405 nm | Potency, µM (highest dose often 114 µM), usual class: inhibitors | hit rate 3% among 360,000; further: nearly all actives have a fitted effect of over 60% in size
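TGR 20 nM + NADPH 100 uM (dispensed conc.), cpd preinc 15 min RT; start with NADPH (500 uM addition) then DTNB (15 mM addition). Kinetic TNB absorbance, 405 nm filter. Four-parameter Hill fit across titration.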
AmpC no deterg: inhibitors of E. coli AmpC beta-lactamase without detergent | Potency, µM (doses to about 57.1 µM), actives largely listed as inhibitors | AmpC nitrocefin hydrolysis, absorbance 480 nm, 0.0001% Triton | hit rate 0.52% among 330,000 | P00811; further: nearly all actives have a fitted effect of over 20% in size
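AmpC (5.3 nM in the dispensed reagent) in 20 mM phosphate pH 7.0 with 0.01% (detergent screen) or 0.0001% Triton X-100 was preincubated with compounds for 15 min at room temperature. Nitrocefin was then added from an 800 uM solution, and hydrolysis was followed at 480 nm.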
Large screens that a line does not name were inactive. The list is not random: actives were taken first. Their share in the collection is about 3.4%. Unless noted, the call rests on the fitted dose curve; in most records, active means well fitted curve in the direction sought with a large enough effect; inconclusive means small, poorly fitted or top-dose-only effect, or another doubt; inactive means no such curve, though single readings can be large; an effect the other way counts as inactive or inconclusive.

CSc1nc(Oc2cccc(C(F)(F)F)c2)cc(C(F)(F)F)n1	none
CCn1c(C)nc([N+](=O)[O-])c1Sc1ccc(F)cc1	Sm TGR inh 39.8µM
CN(C)c1ccc(-c2noc(C3CC(=O)N(c4ccc5c(c4)OCCO5)C3)n2)cc1 (centres undefined)	none (no result: Giardia FBPA inh, RE007 growth inh, AmpC no deterg)
O=C(NC(=S)Nc1ccccc1Cl)C1CC1	Sm TGR inh 44.7µM (no result: Giardia FBPA inh)
CCOC(=O)c1c(C)c(C(=O)NCCc2ccc(OC)cc2)c(C)n1CC	Sm TGR inh 22µM (no result: Giardia FBPA inh, RE007 growth inh, AmpC no deterg)
CCCC[C@@H]1C=C(C(=O)O)[C@H](c2ccc(Cl)c(Cl)c2)N1S(=O)(=O)c1ccc(C)cc1	none (no result: Giardia FBPA inh, AmpC detergent, Sm TGR inh)
O=C(O)Cc1ccc(C(=O)c2ccc(F)cc2)s1	none
C=C1C(=O)C=C2CN(C(=O)c3ccccc3)[C@@](Cc3ccc(F)cc3)(C(=O)OC)[C@@H]12	Sm TGR inh 10µM
O=C(CCNS(=O)(=O)c1cccs1)NCc1ccco1	AmpC detergent inconclusive, Sm TGR inh 79µM
O=C1OC(c2ccccc2)=C/C1=C/N1CCOCC1	RE007 growth inh inconclusive, Sm TGR inh 40µM
Cc1ccccc1C(=O)NC(C)C(c1cccs1)N1CCOCC1 (centres undefined)	AmpC detergent inconclusive, AmpC no deterg 2.82µM
O=C(O)CSc1nnc(-c2cccs2)n1-c1ccc(Cl)cc1	none
C/C(=N\NC(=O)c1nnn(-c2nonc2N)c1CN(C)c1ccccc1)c1ccc(O)cc1	AmpC no deterg 25µM
CCCCN(C(=O)CCC(=O)O)C1CC(=O)N(c2ccc(OCCC)cc2)C1=O (centres undefined)	none
Cc1ccc(S(=O)(=O)Nc2nc3n(n2)C(c2ccc(Cl)cc2)C=C(c2ccccc2)N3)cc1 (centres undefined)	none (no result: Giardia FBPA inh, RE007 growth inh, AmpC no deterg)
CC(/C=N/NC(=O)c1nnn(-c2nonc2N)c1CN(C)C)=C\c1ccco1	Giardia FBPA inh inconclusive, Sm TGR inh 45µM
CCC(C)C1=CC(=Nc2c(C)n(C)n(-c3ccccc3)c2=O)C=C(C(C)CC)C1=O (centres undefined)	none
Cc1ccc(CSCc2ccc(C(=O)O)o2)cc1	Sm TGR inh inconclusive
Brc1ccc(CSc2ncnc3nc[nH]c23)cc1	none
CC1(CCl)N([O-])C2=C(CCCC2)[N+]1=O (centres undefined)	Giardia FBPA inh inconclusive, Sm TGR inh 40µM
CN(C)c1ccc(NC(=O)/C=C/c2ccccc2Cl)cc1	AmpC detergent inconclusive, AmpC no deterg 2.51µM
CC(=O)c1cccc(CN2CCc3ccc(NC(=O)C4CCCO4)cc3C2)c1 (centres undefined)	none
O=C(NCc1ccco1)C(=O)NCC1OCCN1C(=O)c1ccc(Cl)cc1 (centres undefined)	Sm TGR inh 17.8µM
COc1cccc(NC(=S)N2CCC(Cc3ccccc3)CC2)c1	none (no result: Giardia FBPA inh)
Cc1ccc2cc(/C=C/C(=O)c3ccco3)c(Cl)nc2c1	Sm TGR inh 8.9µM
COc1cccc(CNc2ccc(N3CCCCC3)cc2)c1OC	Giardia FBPA inh inconclusive, Sm TGR inh 25.1µM
CC(Oc1ccc(-c2ccccc2)c(F)c1)c1ccn(S(=O)(=O)c2ccc(Br)cc2)n1 (centres undefined)	none
O=C(/C=C/c1ccccn1)c1cc(Cl)cc(Cl)c1O	Sm TGR inh 40µM
O=C1c2ccccc2C(=O)N1CC#CCN1CCN(C(c2ccccc2)c2ccccc2)CC1	Giardia FBPA inh inconclusive, Sm TGR inh 50µM
CCCCCCC(=O)N(O)C1CC(=O)N(c2ccc(Br)cc2)C1=O (centres undefined)	RE007 growth inh inconclusive, Sm TGR inh 0.71µM
Fc1ccc(C2CC(c3ccco3)=Nc3ccccc3S2)cc1 (centres undefined)	Giardia FBPA inh inconclusive, RE007 growth inh 25.1µM
C=CCn1c(C)cc(C(=O)Cn2ncc(Cl)c(Cl)c2=O)c1C	AmpC detergent inconclusive, Sm TGR inh 39.8µM
CCCc1nnc(NC(=O)CCC(=O)N2CCC(Cc3ccccc3)CC2)s1	none (no result: Giardia FBPA inh)
CCCNC(=O)NNC(=O)c1cc(-c2ccc3c(c2)OCO3)nc2ccccc12	none (no result: Giardia FBPA inh)
COc1ccc([N+](=O)[O-])cc1C1NN=C(c2ccccc2O)S1 (centres undefined)	none
N/C(COc1cccc(Cl)c1)=N\NS(=O)(=O)c1ccccc1	AmpC no deterg 0.32µM
CCCCCCC#Cc1cncc(C(=O)NNC(=O)Nc2cc(Cl)cc(Cl)c2)c1	AmpC no deterg 16µM
CC(=O)Nc1ccc2c(c1)C(=O)c1ccccc1C2=O	RE007 growth inh inconclusive
CCC(=O)NC(c1ccco1)c1cc(Br)c2cccnc2c1O (centres undefined)	AmpC detergent inconclusive, Sm TGR inh 35µM (no result: Giardia FBPA inh, RE007 growth inh)
CCCc1nc(SCC(=O)N2CCC(Cc3ccccc3)CC2)c2c(=O)n(C)c(=O)n(C)c2n1	AmpC detergent inconclusive, AmpC no deterg 3.5µM
O=C(c1ccco1)c1nnn(Cc2ccccc2)c1-c1ccccc1	Sm TGR inh 32µM (no result: AmpC no deterg)
COc1cccc(C(C(=O)NC2CCCC2)N(Cc2ccco2)C(=O)c2ccco2)c1OC (centres undefined)	none
CCC(C)(C)n1nnnc1C(c1ccc2ncccc2c1)N1CCN(c2nc3ccccc3s2)CC1 (centres undefined)	none
COC(=O)c1c(NC(=O)COC(=O)CCS(=O)(=O)c2ccc(C)cc2)sc(C)c1C	none
O=c1ccn(-c2cccc(C(F)(F)F)c2)nc1-c1ccn(-c2ccccc2F)n1	Giardia FBPA inh 16µM
O=C(CCCNC(=O)/C(=C\c1ccccc1F)NC(=O)c1ccccc1)OCc1ccccc1	AmpC detergent inconclusive
Cc1ccccc1C(=O)NC(=S)NCc1cccnc1	none
O=C(c1ccccc1)c1ccc2nc(N3CCN(c4ccccc4)CC3)c3nncn3c2c1	none (no result: Giardia FBPA inh, RE007 growth inh, AmpC no deterg)
CCOc1ccccc1NC(=S)NC(=O)C1CCCCC1	Sm TGR inh 8.91µM
COc1ccc([N+](=O)[O-])cc1NC(=S)Nc1ccccc1	Sm TGR inh 28.2µM
CCOC(=O)c1ccc(CC(=O)c2oc3cc(O)ccc3c2C)o1	AmpC detergent inconclusive, Sm TGR inh 28µM
O=[N+]([O-])c1ccc(N/N=C/c2ccc(O)c(O)c2O)c(S(=O)(=O)N2CCOCC2)c1	Giardia FBPA inh 10µM (no result: Sm TGR inh)
OC1(c2ccccc2)Cc2cccc[n+]2C1c1ccccc1 (centres undefined)	none
COc1ccc(N(C)S(=O)(=O)c2ccc3c(c2)NC(=O)CC(=O)N3)c(OC)c1	none (no result: Giardia FBPA inh)

Bioassay records deposited in PubChem by National Center for Advancing Translational Sciences (NCATS).
